{"source": "PubChem BioAssay (NCATS)", "key": {"[1]": {"test_system": "TAB109", "experiment": "qHTS profiling for inhibitors of Plasmodium falciparum proliferation (AID 504749); further: nearly all actives have a fitted effect of over 60% in size", "details": "P. falciparum in erythrocytes, SYBR Green DNA, 72 h; series mostly up to 28.7 µM", "how_it_was_run": "(§1)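 Fluorescence of SYBR Green-bound parasite DNA, read at 485/535 nm, served as the growth measure. Infected erythrocytes were cultured with compound 72 h; artemisinin (0.29 uM) and DMSO wells defined the normalization range.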"}, "[2]": {"test_system": "TAB113", "experiment": "qHTS profiling for inhibitors of Plasmodium falciparum proliferation (AID 504749)", "details": "P. falciparum in erythrocytes, SYBR Green DNA, 72 h; series mostly up to 28.7 µM", "how_it_was_run": "as §1"}, "[3]": {"test_system": "TAB165", "experiment": "qHTS profiling for inhibitors of Plasmodium falciparum proliferation (AID 504749)", "details": "P. falciparum in erythrocytes, SYBR Green DNA, 72 h; series mostly up to 28.7 µM", "how_it_was_run": "as §1"}, "[4]": {"test_system": "W2", "experiment": "qHTS profiling for inhibitors of Plasmodium falciparum proliferation (AID 504749)", "details": "P. falciparum in erythrocytes, SYBR Green DNA, 72 h; series mostly up to 28.7 µM", "how_it_was_run": "as §1"}, "[5]": {"target": "Cytochrome P450 3A4 (Homo sapiens) (UniProt P08684)", "sequence (P08684 whole entry, looked up)": "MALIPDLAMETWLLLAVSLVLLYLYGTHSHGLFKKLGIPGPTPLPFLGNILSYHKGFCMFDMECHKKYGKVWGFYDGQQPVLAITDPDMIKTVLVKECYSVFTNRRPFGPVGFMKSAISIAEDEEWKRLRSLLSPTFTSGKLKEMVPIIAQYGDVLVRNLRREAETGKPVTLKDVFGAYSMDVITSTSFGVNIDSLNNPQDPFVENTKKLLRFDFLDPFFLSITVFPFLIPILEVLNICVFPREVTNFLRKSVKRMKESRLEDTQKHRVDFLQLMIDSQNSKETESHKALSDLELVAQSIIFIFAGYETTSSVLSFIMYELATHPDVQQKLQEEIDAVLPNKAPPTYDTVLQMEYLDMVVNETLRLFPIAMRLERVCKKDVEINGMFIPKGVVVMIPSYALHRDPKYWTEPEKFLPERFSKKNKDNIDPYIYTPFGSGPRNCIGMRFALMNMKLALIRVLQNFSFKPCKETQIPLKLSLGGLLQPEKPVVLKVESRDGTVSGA", "experiment": "qHTS Assay for Activators of Cytochrome P450 3A4 (AID 885)", "how_it_was_run": "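CYP3A4 activity: Luciferin-PPXE O-dealkylation, 25uM substrate, 200mM KPO4, RT throughout. Read-out is luciferase luminescence; higher values reflect activation.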"}, "[6]": {"experiment": "Confirmation and Secondary Assay for Modulators of Hemoglobin Beta Chain Splicing at IVS2 654 locus (AID 910)", "how_it_was_run": "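HeLa cells stably carrying EGFP interrupted by mutant beta-globin IVS2-654 intron (CMV-driven) were treated with compound for 2 days at 37C; corrected splicing was scored as total peak GFP intensity per well (488 nm excitation, 500-520 nm emission).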"}, "[7]": {"experiment": "Confirmation and Secondary Assay for Modulators of Hemoglobin Beta Chain Splicing at IVS2 705 locus (AID 930)", "how_it_was_run": "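HeLa IVS2-705 EGFP reporter cells, 500/well, compound 2 d at 37C; correct splicing yields fluorescent EGFP. Control: 500 nM antisense PNA. Read-out: total peak GFP intensity.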"}, "[8]": {"target": "Ubiquitin carboxyl-terminal hydrolase 1 (Homo sapiens) (UniProt O94782)", "sequence (O94782 whole entry, looked up)": "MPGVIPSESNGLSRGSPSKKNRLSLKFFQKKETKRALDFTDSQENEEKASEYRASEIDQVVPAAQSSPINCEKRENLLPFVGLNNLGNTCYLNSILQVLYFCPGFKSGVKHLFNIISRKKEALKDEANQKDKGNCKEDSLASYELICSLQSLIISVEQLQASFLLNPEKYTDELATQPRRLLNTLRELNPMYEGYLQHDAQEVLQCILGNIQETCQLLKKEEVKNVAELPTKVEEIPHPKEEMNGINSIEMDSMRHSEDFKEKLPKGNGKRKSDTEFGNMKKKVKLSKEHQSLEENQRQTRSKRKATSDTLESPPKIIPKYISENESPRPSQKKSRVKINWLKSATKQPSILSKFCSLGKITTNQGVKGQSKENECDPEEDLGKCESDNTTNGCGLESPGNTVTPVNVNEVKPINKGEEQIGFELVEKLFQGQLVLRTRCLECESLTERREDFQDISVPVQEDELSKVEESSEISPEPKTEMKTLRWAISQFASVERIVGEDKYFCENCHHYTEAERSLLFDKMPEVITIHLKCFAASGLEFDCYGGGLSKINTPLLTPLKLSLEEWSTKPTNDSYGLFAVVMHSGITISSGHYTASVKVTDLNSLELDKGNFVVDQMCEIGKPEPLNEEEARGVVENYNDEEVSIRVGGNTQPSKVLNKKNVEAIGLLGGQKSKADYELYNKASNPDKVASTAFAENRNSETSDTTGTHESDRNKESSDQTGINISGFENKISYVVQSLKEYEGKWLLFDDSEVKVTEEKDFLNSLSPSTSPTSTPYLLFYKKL", "experiment": "Inhibitors of USP1/UAF1: Pilot qHTS (AID 504865)", "how_it_was_run": "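USP1/UAF1 complex at 1 nM preincubated 15 min at room temperature with compound, then Ub-Rho substrate added at 150 nM final. Fluorescence (480/540 nm) read kinetically in 50 mM HEPES pH 7.8, 0.5 mM EDTA, 1 mM TCEP, 0.1 mg/ml BSA, 0.01% Tween-20.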"}, "[9]": {"target": "Mitogen-activated protein kinase 10 (Mus musculus) (UniProt Q61831)", "experiment": "JNK3 AlphaScreen Assay (AID 530; active means well fitted curve in either direction with a large enough effect, not every such curve was filed as active)", "how_it_was_run": "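Biotinylated GST-cJun(1-79) served as substrate for JNK3 in HepG2 lysates stimulated with IL-1beta and TNF-alpha. ATP was 10 uM final, pH 7.6. Ser73 phosphorylation was quantified by AlphaScreen (680 nm excitation).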"}}, "note": "Results filed as inconclusive are left out. Where a call stands in place of a potency, no number is given. The source made the active and inactive calls. Unless noted, the call rests on the fitted dose curve; in most records, active means well fitted curve in the direction sought with a large enough effect; inconclusive means small, poorly fitted or top-dose-only effect, or another doubt; inactive means no such curve, though single readings can be large; an effect the other way counts as inactive or inconclusive. Bridge positions count the residues as written; N and C are the ends. Square brackets hold non-standard residues; d marks the D form. Peptide text beside a SMILES is read from it. * marks the point of attachment. ξ: configuration not given here. ξDab(CH2SO3H) = NC(CCNCS(=O)(=O)O)C(=O)O; Heptanoyl(6-Me) = CC(C)CCCCC(=O)*; Dab = NCC[CH](N)C(=O)O"}
{"compound": "CCC(C)C1NC(=O)C(CCNCS(=O)(=O)O)NC(=O)C(NC(=O)C(CCNCS(=O)(=O)O)NC(=O)C(NC(=O)C(CCNCS(=O)(=O)O)NC(=O)CCCCC(C)C)C(C)O)CCNC(=O)C(C(C)O)NC(=O)C(CCNCS(=O)(=O)O)NC(=O)C(CCNCS(=O)(=O)O)NC(=O)C(C(C)CC)NC1=O", "note": "(configuration not stated) ({Heptanoyl(6-Me)}-[ξDab(CH2SO3H)]T[ξDab(CH2SO3H)][Dab][ξDab(CH2SO3H)]II[ξDab(CH2SO3H)][ξDab(CH2SO3H)]T; lactam 4-C; configuration not given here)", "values": [{"measurement": "Potency", "setting": "[1]", "result": "inactive"}, {"measurement": "Potency", "setting": "[2]", "result": "inactive"}, {"measurement": "Potency", "setting": "[3]", "result": "inactive"}, {"measurement": "Potency", "setting": "[4]", "result": "inactive"}]}
{"compound": "COc1ccc(-c2c(O)c3c(OC)c4c(cc3oc2=O)OC(C)(C)CC4)cc1", "values": [{"measurement": "Potency", "setting": "[5]", "result": "inactive"}, {"measurement": "outcome", "setting": "[6]", "result": "inactive"}, {"measurement": "outcome", "setting": "[7]", "result": "inactive"}, {"measurement": "Potency", "setting": "[8]", "result": "inactive"}]}
{"compound": "Cc1cc(O)cc(=O)o1", "values": [{"measurement": "outcome", "setting": "[7]", "result": "inactive"}, {"measurement": "Potency", "setting": "[8]", "result": "inactive"}]}
{"compound": "O=c1c2cc(O)c(O)cc2oc2cc(O)c(C3OC(CO)C(O)C(O)C3O)c(O)c12", "note": "(configuration not stated)", "values": [{"measurement": "Potency", "setting": "[5]", "result": "inactive"}, {"measurement": "outcome", "setting": "[6]", "result": "inactive"}, {"measurement": "outcome", "setting": "[7]", "result": "inactive"}, {"measurement": "Potency", "setting": "[8]", "result": "inactive"}]}
{"compound": "Cc1cc(=O)oc2cc(O)c(O)cc12", "values": [{"measurement": "Potency", "setting": "[5]", "result": "inactive"}, {"measurement": "outcome", "setting": "[6]", "result": "inactive"}, {"measurement": "outcome", "setting": "[7]", "result": "inactive"}, {"measurement": "Potency", "setting": "[8]", "result": "inactive"}]}
{"compound": "COc1ccc(-c2cc(=O)c3cc(OC)ccc3o2)cc1", "values": [{"measurement": "Potency", "setting": "[5]", "result": "inactive"}, {"measurement": "outcome", "setting": "[6]", "result": "inactive"}, {"measurement": "outcome", "setting": "[7]", "result": "inactive"}, {"measurement": "Potency", "setting": "[8]", "result": "inactive"}]}
{"compound": "CC(C)=C1C(=O)C(c2ccccc2)=C2CN3C(=O)N(CCc4ccccc4)C(=O)[C@]3(C)[C@H]21", "values": [{"measurement": "outcome", "setting": "[9]", "result": "inactive"}]}
{"compound": "COC(=O)[C@@]1(Cc2ccc(F)cc2)[C@H]2c3cc(C(=O)N(C)C)n(Cc4ccc(OC)c(OC)c4)c3C[C@H]2CN1C(=O)c1ccccc1", "values": [{"measurement": "outcome", "setting": "[9]", "result": "inactive"}]}
{"compound": "Oc1ccc2c(c1)OCC1c3cc4c(cc3OC21)OCO4", "note": "(configuration not stated)", "values": [{"measurement": "Potency", "setting": "[5]", "result": "inactive"}, {"measurement": "outcome", "setting": "[6]", "result": "inactive"}, {"measurement": "outcome", "setting": "[7]", "result": "inactive"}, {"measurement": "Potency", "setting": "[8]", "result": "inactive"}]}
{"compound": "CCCC[C@@H]1C[C@H]1C(NS(=O)(=O)c1cccc2cccnc12)c1ccc(-c2ccccc2)cc1", "note": "(some centres not stated)", "values": [{"measurement": "outcome", "setting": "[9]", "result": "inactive"}]}
{"compound": "COC(=O)[C@@H]1C[C@H]1[C@@H](NS(=O)(=O)c1ccc2ccccc2c1)c1ccccc1", "values": [{"measurement": "outcome", "setting": "[9]", "result": "inactive"}]}
{"compound": "CS(C)(=O)=O", "values": [{"measurement": "Potency", "setting": "[5]", "result": "inactive"}, {"measurement": "outcome", "setting": "[6]", "result": "inactive"}, {"measurement": "outcome", "setting": "[7]", "result": "inactive"}, {"measurement": "Potency", "setting": "[8]", "result": "inactive"}]}
{"compound": "COc1ccc2c3c1OC1CC(O)C=C[C@@]31CCN(C)C2", "note": "(some centres not stated)", "values": [{"measurement": "outcome", "setting": "[7]", "result": "inactive"}, {"measurement": "Potency", "setting": "[8]", "result": "inactive"}]}
{"compound": "CNC1C(O)C2OC3OC(C)CC(=O)[C@@]3(O)O[C@H]2[C@H](NC)C1O", "note": "(some centres not stated)", "values": [{"measurement": "outcome", "setting": "[6]", "result": "inactive"}, {"measurement": "outcome", "setting": "[7]", "result": "inactive"}, {"measurement": "Potency", "setting": "[8]", "result": "inactive"}]}
{"compound": "COC(=O)[C@H]1C[C@@H]1[C@H](NS(=O)(=O)c1ccc2ccccc2c1)c1ccccc1", "values": [{"measurement": "outcome", "setting": "[9]", "result": "inactive"}]}
{"compound": "COC(=O)CC1[C@@]2(C)C[C@]34OC5(C)OC6(C7CC(=O)OC(c8ccoc8)[C@]7(C)CCC6(O5)[C@]13C)C(OC(C)=O)[C@]4(OC(C)=O)C2OC(C)=O", "note": "(some centres not stated)", "values": [{"measurement": "Potency", "setting": "[5]", "result": "inactive"}, {"measurement": "outcome", "setting": "[6]", "result": "inactive"}, {"measurement": "outcome", "setting": "[7]", "result": "inactive"}, {"measurement": "Potency", "setting": "[8]", "result": "inactive"}]}
{"compound": "Cc1cc(C(=O)N[C@@H](c2ccccc2)[C@]2(C)C[C@H]2[C@@H](C)C(=O)Nc2ccc3ccccc3c2)no1", "values": [{"measurement": "outcome", "setting": "[9]", "result": "inactive"}]}
{"compound": "CCCC/C=C/C(NC(=O)c1ccc(C(=O)OC)cc1)c1ccccc1", "note": "(configuration not stated)", "values": [{"measurement": "outcome", "setting": "[9]", "result": "inactive"}]}
{"compound": "C[N+]1(C)C2CC(OC(=O)C(CO)c3ccccc3)CC1C1OC12", "note": "(configuration not stated)", "values": [{"measurement": "outcome", "setting": "[6]", "result": "inactive"}, {"measurement": "outcome", "setting": "[7]", "result": "inactive"}, {"measurement": "Potency", "setting": "[8]", "result": "inactive"}]}
{"compound": "COc1ccc(CNC(=O)[C@H](C)[C@@H]2C[C@@]2(C)[C@@H](NC(=O)OCc2ccccc2)c2ccccc2)cc1OC", "values": [{"measurement": "outcome", "setting": "[9]", "result": "inactive"}]}
{"compound": "COc1cc2c(cc1OC)C(=O)OC2", "values": [{"measurement": "Potency", "setting": "[5]", "result": "inactive"}, {"measurement": "outcome", "setting": "[6]", "result": "inactive"}, {"measurement": "outcome", "setting": "[7]", "result": "inactive"}, {"measurement": "Potency", "setting": "[8]", "result": "inactive"}]}
{"compound": "COC(=O)[C@@]1(Cc2ccc(OC)cc2)[C@H]2c3cc(C(=O)N(C)C)n(Cc4ccc(C)o4)c3C[C@H]2CN1C(=O)c1ccccc1", "values": [{"measurement": "outcome", "setting": "[9]", "result": "inactive"}]}
{"compound": "COCCn1c(C(=O)N2CCCC2)cc2c1C[C@H]1CN(C(=O)c3ccccc3)[C@@](Cc3ccc(OC)cc3)(C(=O)OC)[C@@H]21", "values": [{"measurement": "outcome", "setting": "[9]", "result": "inactive"}]}
{"compound": "C[Si](C)(C)C#Cc1ccccc1NC(=S)Nc1ccccc1", "values": [{"measurement": "outcome", "setting": "[9]", "result": "inactive"}]}
{"compound": "Cc1nnc(SCC2=C(C(=O)O)N3C(=O)C(NC(=O)Cn4cnnn4)[C@@H]3SC2)s1", "note": "(some centres not stated)", "values": [{"measurement": "outcome", "setting": "[7]", "result": "inactive"}, {"measurement": "Potency", "setting": "[8]", "result": "inactive"}]}
{"compound": "COc1ccc(-c2coc3cc(OC)cc(OC)c3c2=O)cc1", "values": [{"measurement": "Potency", "setting": "[5]", "result": "inactive"}, {"measurement": "outcome", "setting": "[7]", "result": "inactive"}, {"measurement": "Potency", "setting": "[8]", "result": "inactive"}]}
{"compound": "COC(=O)[C@@]1(Cc2ccc(OC)cc2)[C@H]2c3cc(C(=O)N(C)C)n(Cc4ccc(S(C)(=O)=O)cc4)c3C[C@H]2CN1C(=O)c1ccccc1", "values": [{"measurement": "outcome", "setting": "[9]", "result": "inactive"}]}
{"compound": "C=C1C(=O)OC2C1CC/C(C)=C/CCC1(C)OC21", "note": "(configuration not stated)", "values": [{"measurement": "Potency", "setting": "[5]", "result": "inactive"}, {"measurement": "outcome", "setting": "[6]", "result": "inactive"}, {"measurement": "outcome", "setting": "[7]", "result": "inactive"}, {"measurement": "Potency", "setting": "[8]", "result": "inactive"}]}
